# Source: PubChem BioAssay (EPA / NIEHS)
# Active and inactive are the calls of the source. Rule for the calls: active = hit-call score of the fitted dose curve at least 0.9, where 1 is the maximum; inactive = score below 0.9.
# Target: Transcriptional activator Myb (Homo sapiens) (UniProt P10242)
# Assay: ATG_Myb_CIS: Attagene CIS-FACTORIAL HepG2 Assay for human Myeloblastosis (Myb) Proto-Oncogene Transcription Factor (AID 2282986)
# Conditions: HepG2 Attagene CIS-FACTORIAL Myb reporter transcription; actives raise or lower the signal
# Description: ATG_CIS is a cell-based, multiplexed-readout assay that uses HepG2, a human liver cell line, with measurements taken at 24 hours after chemical dosing in a 24-well plate.ATG_Myb_CIS is one of 52 assay component(s) measured or calculated from the ATG_CIS assay. It is designed to make measurements of mRNA induction, a form of inducible reporter, as detected with fluorescence intensity signals by Reverse transcription polymerase chain reaction (RT-PCR) and Capillary electrophoresis technology.Data from the assay component ATG_Myb_CIS was analyzed into 1 assay endpoint. This assay endpoint, ATG_Myb_CIS, was analyzed with bidirectional fitting relative to DMSO as the negative control and baseline of activity. Using a type of inducible reporter, measures of mRNA for gain or loss-of-signal activity can be used to understand the reporter gene at the transcription factor-level as they relate to the gene MYB. Furthermore, this assay endpoint can be referred to as a primary readout, because this assay has produced multiple assay endpoints where this one serves a reporter gene function. To generalize the intended target to other relatable targets, this assay endpoint is annotated to the dna binding intended target family, where the subfamily is MYB proteins.
# Human liver HepG2 cells are transiently transfected with multiple reporter transcription units (MRTUs) in 6-well plates using FuGene 6 reagent (Roche; 3 ml FuGene/1 mg DNA). The MRTU constructs are regulated by a cis-regulating element (promoter). […] A major difference between the CIS and TRANS system is that in CIS activities of endogenous TFs are measured, whereas the TRANS assay evaluates changes in activities of exogenous, chimeric NR-Gal4 proteins. […] At the end of 24 hour incubation, total RNA was isolated using TriZol reagent (Invitrogen). The isolated RNA is then reverse-transcribed using oligo(dT) primer and Mo-MLV reverse transcriptase (Invitrogen) with DNAse I (Ambion) treatment for 30 min. The one-tenth of the produced cDNA was amplified by PCR using Taq DNA polymerase (Invitrogen) and two reporter sequence-specific primers. The PCR products were fluorescently labeled by primer extension with 6-arboxyfluorescein (6-FAM) 5'-labeled reporter sequence-specific primer (2 min at 95 C, 20 s at 68 C and 10 min at 72 C) and these products were digested with 5U of HpaI (New England Biolabs) for 2h at 37 C. The fragments were purified using Qiaquick PCR columns (Qiagen), analyzed on an ABI 3130xL genetic analyzer (Applied Biosystems) with peak positions identified by using a set of X-rhodamine (ROX)-labeled MapMarker1000 molecular weight standards (BioVentures). The raw capillary electrophoresis data was processed using Attagraph software (Attagene).
# Sequence of Transcriptional activator Myb (Homo sapiens) (P10242 whole entry, looked up): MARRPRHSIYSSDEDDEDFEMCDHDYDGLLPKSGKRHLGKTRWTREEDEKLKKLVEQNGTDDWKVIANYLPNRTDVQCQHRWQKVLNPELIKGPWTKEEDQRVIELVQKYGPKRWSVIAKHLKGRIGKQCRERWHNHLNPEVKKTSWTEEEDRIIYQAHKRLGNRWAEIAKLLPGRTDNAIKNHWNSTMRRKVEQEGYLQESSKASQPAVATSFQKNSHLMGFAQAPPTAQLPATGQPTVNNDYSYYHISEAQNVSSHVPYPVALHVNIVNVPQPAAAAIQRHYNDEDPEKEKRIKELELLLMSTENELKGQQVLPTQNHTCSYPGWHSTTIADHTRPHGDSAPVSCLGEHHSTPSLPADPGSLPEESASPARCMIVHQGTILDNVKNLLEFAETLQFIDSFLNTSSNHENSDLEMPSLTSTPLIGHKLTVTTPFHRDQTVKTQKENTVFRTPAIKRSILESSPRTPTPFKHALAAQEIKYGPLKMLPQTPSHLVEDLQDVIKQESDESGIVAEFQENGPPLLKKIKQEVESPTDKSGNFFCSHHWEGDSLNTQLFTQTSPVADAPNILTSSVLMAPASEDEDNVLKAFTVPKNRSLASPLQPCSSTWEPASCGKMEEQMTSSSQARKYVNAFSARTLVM
Compound,outcome,AC50
CSc1nc(NC(C)C)nc(NC(C)C)n1,inactive,–
CSC1=N[C@@](C)(c2ccccc2)C(=O)N1Nc1ccccc1,inactive,–
Nc1nc(N)nc(NC2CC2)n1,inactive,–
CC(C1CC1)C(O)(Cn1cncn1)c1ccc(Cl)cc1 (stereo not given),inactive,–
CC1(C(=O)Nc2ccc(O)c(Cl)c2Cl)CCCCC1,inactive,–
CCOP(=S)(OCC)Oc1ccc2c(C)c(Cl)c(=O)oc2c1,inactive,–
CC[C@H](C)[C@H]1O[C@]2(C=C[C@@H]1C)C[C@@H]1C[C@@H](C/C=C(\C)[C@@H](O[C@H]3C[C@H](OC)[C@@H](O[C@H]4C[C@H](OC)[C@@H](NC)[C@H](C)O4)[C@H](C)O3)[C@@H](C)/C=C/C=C3\CO[C@@H]4[C@H](O)C(C)=C[C@@H](C(=O)O1)[C@]34O)O2,inactive,–
CCOP(=S)(Oc1cnc(C(C)(C)C)nc1)OC(C)C (stereo not given),inactive,–
COP(=O)(OC)OC(Br)C(Cl)(Cl)Br (stereo not given),inactive,–
CNc1cnn(-c2cccc(C(F)(F)F)c2)c(=O)c1Cl,inactive,–
CCC(=NOC/C=C/Cl)C1=C(O)CC(C2CCOCC2)CC1=O (stereo not given),inactive,–
CC(C)N(C(=O)SCC(Cl)=C(Cl)Cl)C(C)C,inactive,–
COc1cccc(C(=O)NN(C(=O)c2cc(C)cc(C)c2)C(C)(C)C)c1C,inactive,–
CCCSP(=O)(OCC)SCCC,inactive,–
Cc1nn(-c2cc(NS(C)(=O)=O)c(Cl)cc2Cl)c(=O)n1C(F)F,inactive,–
COc1ccc(C(=CC(=O)N2CCOCC2)c2ccc(Cl)cc2)cc1OC,inactive,–
CNC(=O)ON=C(SC)C(=O)N(C)C,inactive,–
CCCCN(CC)c1c([N+](=O)[O-])cc(C(F)(F)F)cc1[N+](=O)[O-],inactive,–
CN(C)C(=O)Nc1cccc(C(F)(F)F)c1,inactive,–
CCCCOC(=O)[C@@H](C)Oc1ccc(Oc2ccc(C#N)cc2F)cc1,inactive,–

Compound,outcome,AC50
CC1=NNC(=O)N(/N=C/c2cccnc2)C1,inactive,–
CCc1cnc(C2=NC(C)(C(C)C)C(=O)N2)c(C(=O)O)c1 (stereo not given),inactive,–
CCOP(=S)(OCC)OC(Cl)C(Cl)(Cl)Cl (stereo not given),inactive,–
COP(=O)(OC)C(O)C(Cl)(Cl)Cl (stereo not given),inactive,–
CC(Oc1cccc(Cl)c1)C(=O)O (stereo not given),inactive,–
CC(=NC#N)N(C)Cc1ccc(Cl)nc1,inactive,–
CCNc1nc(Cl)nc(NC(C)(C)C#N)n1,inactive,–
CCCCSP(=O)(SCCCC)SCCCC,–,83.3 µM (active)
CNC(=O)Oc1cccc2c1OC(C)(C)O2,inactive,–
CNC(=O)ON=C(C)SC,inactive,–
CCOP(=S)(OCC)SCCSCC,inactive,–
C[N+]1(C)CCCCC1,inactive,–
CC(C)[C@H](C(=O)O[C@H](C#N)c1cccc(Oc2ccccc2)c1)c1ccc(Cl)cc1,inactive,–
CCOP(=S)(OCC)Oc1cc(C)nc(C(C)C)n1,inactive,–
CCC(CC)Nc1c([N+](=O)[O-])cc(C)c(C)c1[N+](=O)[O-],inactive,–
CCOC(=O)COc1cc(-c2nn(C)c(OC(F)F)c2Cl)c(F)cc1Cl,inactive,–
C#CC(C)(C)NC(=O)c1cc(Cl)cc(Cl)c1,inactive,–
C#CCC1=C(C)C(OC(=O)C2C(C=C(C)C)C2(C)C)CC1=O (stereo not given),–,93.4 µM (active)
CN1COCN(Cc2cnc(Cl)s2)C1=N[N+](=O)[O-],inactive,–
CCCOCC(=Nc1ccc(Cl)cc1C(F)(F)F)n1ccnc1,inactive,–
